Bioassay records as filed in PubChem BioAssay.
An excerpt weighted towards active compounds, which were near 27% of everything screened.
EphB4 antag – EphB4-ephrin-B2 interaction antagonists, primary screen, biochemical, TNYL-RAW peptide probe, fluorescence polarization. actives 0.15% (n = 97,000). Ephrin type-B receptor 4 (Homo sapiens), P54760. inhibition, % at 7 µM. EphB4 LBD / TNYL-RAW-Alexa532 peptide;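 active means inhibition above the screen-wide mean inhibition plus 3 SD, cut at about 15% in these data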
CYP2C9 activ – human CYP2C9 activators, primary screen, biochemical, luminescence. actives 1.4% (n = 96,000). recombinant CYP2C9, luciferin-H conversion; stronger effect = higher value; factor 1 = untreated enzyme, 0 = blocked. Cytochrome P450 2C9 (Homo sapiens), P11712. AID 1024, 2008. activation factor at 5 µM;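 active means activation factor of 2 or more for CYP2C9 at a 5 µM dose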
CYP2C19 inh – blockers of cytochrome P450 2C19 activity – biochemical, luminescence, ADME assay, primary screen; CYP2C19 Supersomes, luciferin-H EGE luminescence, 30 min; inhibition, % at 5 µM; P33261; actives 21% (n = 96,000);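 active means CYP2C19 inhibition above a set limit at 5 µM in the primary screen, cut at about 50% in these data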
CYP2C19 activ – human CYP2C19 activators, primary screen, biochemical, luminescence; Cytochrome P450 2C19 (Homo sapiens), P33261; recombinant CYP2C19, luciferin-H EGE luminescence; stronger effect = higher value; 0 = fully inhibited enzyme, 1 = untreated enzyme; activation factor at 5 µM; 96,000 tested, under 10 active;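 active means activation factor of at least 2 at 5 µM in the primary screen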
CYP2C9 inhib – blockers of cytochrome P450 2C9 activity – biochemical, luminescence, ADME assay, primary screen; P11712; actives 20% (n = 96,000); inhibition, % at 5 µM; CYP2C9 Supersomes, luciferin-H conversion;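 active means blocking of liver enzyme CYP2C9 beyond about 50% at 5 µM, limit read from the data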
Large screens that a line does not name were inactive.

Nc1ccnn1C1CCNCC1	none
O=C(COc1ccc2ccccc2c1)N1CCN(Cc2c[nH]c3ccccc23)CC1	none
CCCCn1c(O)c(C(C)=NC(Cc2c[nH]c3ccccc23)C(=O)OC)c(=O)[nH]c1=O (configuration not stated)	CYP2C19 inh 95.3, CYP2C9 inhib 97.3
COc1ccc(Cn2c(N)c(C(=O)NCc3ccco3)c3nc4ccccc4nc32)cc1OC	CYP2C9 inhib 78.7
OC(c1ccccc1)(c1ccccc1)C1CCCN1 (configuration not stated)	none (no result: CYP2C9 activ, CYP2C19 inh, CYP2C19 activ, CYP2C9 inhib)
CCOC(=O)C1=C(C)OC(N)=C(C#N)C12C(=O)N(C)c1ccccc12 (configuration not stated)	none
CN1C(=O)C(C2c3ccccc3C(=O)N2Cc2ccccc2)C(=O)N(C)C1=O (configuration not stated)	none
COc1cc(/C=C2\C(=O)NC(=O)N(c3ccccc3)C2=O)cc(OC)c1O	none
O=c1[nH]c(=O)n(CCC2=CCCCC2)c(O)c1C=NCCCn1ccnc1	CYP2C19 inh 86, CYP2C9 inhib 97
Clc1ccc(-c2nc3ccc(Cl)cn3c2CN2CCOCC2)cc1	CYP2C19 inh 76.8, CYP2C9 inhib 63.6
c1ccc(CCn2nnnc2CN2CCC(n3nnc4ccccc43)CC2)cc1	CYP2C19 inh 69, CYP2C9 inhib 68 (no result: EphB4 antag)
O=c1[nH]c(=O)n(CCc2ccc(F)cc2)c(O)c1C=NCCCn1ccnc1	CYP2C9 inhib 68 (no result: EphB4 antag)
